Results as given in the supplement of paper PMC12632987.

Molecular target: T1, USP38, Q8NB14
T1 chain: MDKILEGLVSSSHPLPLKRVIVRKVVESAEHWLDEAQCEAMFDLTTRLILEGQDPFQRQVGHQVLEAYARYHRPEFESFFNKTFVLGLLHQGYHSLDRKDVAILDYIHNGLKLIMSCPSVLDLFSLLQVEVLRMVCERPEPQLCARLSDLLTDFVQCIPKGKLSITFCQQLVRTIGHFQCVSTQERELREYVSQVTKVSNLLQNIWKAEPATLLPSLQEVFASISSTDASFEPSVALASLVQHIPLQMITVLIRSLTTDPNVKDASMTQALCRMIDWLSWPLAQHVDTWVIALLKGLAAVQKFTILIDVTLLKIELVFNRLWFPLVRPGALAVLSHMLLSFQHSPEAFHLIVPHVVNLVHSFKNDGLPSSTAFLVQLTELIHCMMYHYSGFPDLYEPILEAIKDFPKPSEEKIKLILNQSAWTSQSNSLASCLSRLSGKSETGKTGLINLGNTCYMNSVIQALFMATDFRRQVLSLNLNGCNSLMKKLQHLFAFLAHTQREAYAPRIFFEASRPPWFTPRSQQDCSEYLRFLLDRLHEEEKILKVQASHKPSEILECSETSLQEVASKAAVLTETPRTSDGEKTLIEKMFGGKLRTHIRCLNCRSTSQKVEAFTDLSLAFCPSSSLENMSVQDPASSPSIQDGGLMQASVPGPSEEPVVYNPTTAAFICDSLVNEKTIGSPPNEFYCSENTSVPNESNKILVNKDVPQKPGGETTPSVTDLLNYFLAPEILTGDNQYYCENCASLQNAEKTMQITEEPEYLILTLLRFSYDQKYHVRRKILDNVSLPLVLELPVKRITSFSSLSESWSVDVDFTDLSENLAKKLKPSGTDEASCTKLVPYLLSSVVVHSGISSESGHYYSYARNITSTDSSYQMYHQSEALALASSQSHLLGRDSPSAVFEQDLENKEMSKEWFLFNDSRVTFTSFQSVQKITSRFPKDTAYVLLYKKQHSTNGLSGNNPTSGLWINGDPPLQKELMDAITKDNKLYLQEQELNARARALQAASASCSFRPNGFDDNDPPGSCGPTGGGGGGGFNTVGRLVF
Assay: median log2 fold change of GCK-ALFA target abundance (FLAG IP / Myc IP barcode read proportion) (log2 ratio); each designed protein is fused to an ALFA-tag nanobody in HEK293 cells to bring the named protein to FLAG-tagged glucokinase (GCK); Myc marks an untargeted standard; higher = target protein stabilised (more abundant)
Details: target protein: 3xFLAG-MCP-GCK-ALFA reporter; HEK293 landing pad (RPLP)
Procedure, shortened: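 HEK293 landing-pad cells received a recombined binder library fused to the ALFA nanobody and were induced with 2 μg mL^−1 doxycycline, then transfected with a plasmid encoding a FLAG-tagged target and a Myc-tagged standard. Lysates were collected after 48 h for anti-FLAG and anti-Myc immunoprecipitation, and the circular RNA barcodes were reverse transcribed, amplified and sequenced. Target abundance for each binder is the median log2 ratio of FLAG to Myc barcode read proportions. Barcodes had to reach a proportion of at least 10^−7 in both replicates, each binder needed at least 3 barcodes per replicate, a pseudocount of 10^−6 was applied, and the two replicates were pooled.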

Binder | median log2 fold change
usp_38_diff_out_14_2_111 (protein) AKEELEKATKETLEVLKEATKLAKELKEEVKKDPSKAEEARKKLFEAHDKAGDAVGELNKLILENKELRELNKKATEEVNKAITEYTKATLEALETIAEA | -0.197
usp_38_diff_out_14_2_116 (protein) AVEEIKAATDATLATLAAATAALAELKKRVEADPSLAEEARAEAFAAWDAAADAVGALNRLMEANREHRAERKEATAKINAALTTLTAALTETLEAAAAA | -0.132
usp_38_diff_out_14_2_119 (protein) AKAEIAKATAATLATLAAAIKKAKELTKKVKADPSLKEKARAELDKAWDAAGDAVGALNTLLLANKDLKAENKKATAATNAAITELTKTYTEALEAIEEA | -0.186
usp_38_diff_out_14_2_115 (protein) AVEELKKKTEETLKVLDEAIKKLKELTERVKKDPSTAEEAVKEAFKAWDKAADAVGELNKLILANREHRAENKEATKKVNEKITELTKALTEALTLAAEA | -0.246
usp_38_diff_out_14_2_110 (protein) AEEKLKKATKETLATLKEAIKLAKELKKEVKKDPSKKEEARKKLFEAHDKAADAVGKLAKLIEENKELRELNKKATKEVDKAITEYTKAALEALEEIEKA | -0.599
usp_38_diff_out_14_2_109 (protein) KEEELKKKKEETLKKLDEAIKKAKELKEEVKKDPSKKEEAFKELFEKHDEAADAVGELNKLILENKELRELNKEVTEEVNKKITEYTEAVLEALEEIAEA | -0.1
usp_38_diff_out_14_2_112 (protein) AKEELEKKKEETLKTLEEAIKKAKELKKEVEKDPSKKEEAFKELRKKHDEAADKVGELNKLILENKELRELNKKVTEEVNEKIKEYTEAVLEALEKIAEA | 0.0138
usp_38_diff_out_14_2_114 (protein) GEAEIKAATAETLAVLEEAIKKLKELTERVKADPSKAEEARKEAFEAWDKAADAVGALRKLMEAHREHRAEIKEATAKVNEAITKLTEALTETLELAAEA | -0.239
usp_38_diff_out_14_2_122 (protein) AEAELEAAAAATKATLEDAIKRVKELLEEVKKDPSKAEEALKELRRLWDEAADAVGALARLMEAHRELRALRKRITAEVNALITEFTEAVLELLEEIAEA | -0.56
usp_38_diff_out_14_2_121 (protein) AKEELEKATKKALETLDKALEEAKRLKEEVKKDPSKAEEAFKRLREAWDKAADAVGELNKLMLEHKEEKETIKEATEKVNKKITELTKATLEALEEAAKA | -0.64
usp_38_diff_out_14_2_118 (protein) GEEELKEKKKATLATLDDAIAKAKALEAAVKADPSIAEQARAELRKAWDAAADAVGELERLIREHPEHRELNKEAIKEVNEKLTELTEALLAALQTIAEA | -0.0211
usp_38_diff_out_14_2_113 (protein) AEEELKKAAEKTLKVLDEAIKNLKALKKKVEADPSKAEEATKEAFAAWDKAADAVGELNKLIEANREHRAERKEVTEKVNKKITELTDALTELLTAAAEA | -0.258
usp_38_diff_out_14_2_78 (protein) MEEKVKKLKEEIEKLLEEAKKLLEEAKKLLKEGDELAEEVLEKLDKAFDKLGELAKLLRELRELDPSQRAFVKEMTKKANELIDELTELRTEALLILAER | 0.219
usp_38_diff_out_14_2_117 (protein) GEEEIKKATEETLKVLKEAIKKLKELKKRVEEDPSKAAEATEEAFRAWDKAADAVGALNKLLEAHKEHREENKKATKEVNKAITELTEALTELLTAAAEA | -0.0949
usp_38_diff_out_14_2_79 (protein) MEEKAKEVLKKLEEKTKEVKKVTEELEKALSGSKEEIEKAVEKAFKVLDEAGKVSAEAEEVRRENPKFRAEFKKAFKELDKELSKLSKAILEALEKIAEL | -0.624
usp_38_diff_out_14_2_120 (protein) AVEEIKKATDDTLAKLDAAIAAAKALTAQVKADPSLKEQARAALNAAWDAAGDAVGALNKLLEANKEEKATNKEATAKTNAAITELTAAVLDALTTIEEA | -0.172
